Compounds without any hit were thinned out: in the full panel of roughly 83,000, 20% have a hit.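 96-well plates, one dose, 48 hours. Percent growth reported; active if below 10.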 Values without a mark were called inactive. Active and inactive are the calls of the source.

Holding throughout (test): NCI-60 one-dose screen, 48 h (100 = growth as untreated, 0 = no growth, -100 = all killed)
In one assay the test system is HCT-15 colon. The conditions noted are these: 10 µM unless noted.
The subject of a further assay is SNB-19 CNS. As to conditions: 10 µM unless noted.
Another assay deals with U251 CNS. The conditions noted are these: 10 µM unless noted.
Another assay has as its system PC-3 prostate. As to conditions: 10 µM unless noted.
The test system of the next assay is SK-MEL-5 melanoma. As to conditions: 10 µM unless noted.
The next assay deals with UACC-62 melanoma. As to conditions: 10 µM unless noted.
The test system of a further assay is LOX IMVI melanoma. As to conditions: 10 µM unless noted.
The subject of another assay is SK-MEL-28 melanoma. As to conditions: 10 µM unless noted.
Another assay has as its system SK-MEL-2 melanoma. As to conditions: 10 µM unless noted.
For another assay, the system named is EKVX NSCLC. The conditions noted are these: 10 µM unless noted.
A further assay has as its system SN12C renal. The conditions noted are these: 10 µM unless noted.
For a further assay, the system named is UO-31 renal. As to conditions: 10 µM unless noted.
The subject of another assay is TK-10 renal. As to conditions: 10 µM unless noted.
For the next assay, the system named is ACHN renal. As to conditions: 10 µM unless noted.
A further assay deals with CAKI-1 renal. As to conditions: 10 µM unless noted.
A further assay concerns A498 renal. As to conditions: 10 µM unless noted.
Another assay relates to CCRF-CEM leukemia. The conditions noted are these: 10 µM unless noted.
The subject of a further assay is MOLT-4 leukemia. The conditions noted are these: 10 µM unless noted.
The next assay concerns SNB-75 CNS. The conditions noted are these: 10 µM.

As to `Cc1ccc(C(=O)NCCCNc2nccc(-n3ccc4cccnc43)n2)cc1`, the growth in the assay on HCT-15 colon is 102%; in the assay on SNB-19 CNS, 90.6%; in the assay on U251 CNS it was 93.2%; in the assay on PC-3 prostate it was 97.8%; in the assay with SK-MEL-5 melanoma, 99.5%; with UACC-62 melanoma, 102%. The growth is 97% with LOX IMVI melanoma; 106% with SK-MEL-28 melanoma; 105% with SK-MEL-2 melanoma; 86.1% with EKVX NSCLC; 95.1% in the assay on SN12C renal; 85.9% in the assay with UO-31 renal. The growth in the assay with TK-10 renal is 67.7%; in the assay on ACHN renal it was 83.2%; with CAKI-1 renal it was 96.6%; with A498 renal, 81.7%; with CCRF-CEM leukemia it was 107%; in the assay with MOLT-4 leukemia, 94.1%.

For `COc1ccc(CCNC2=CC(=O)CCC2)cc1OC`, the growth in the assay with HCT-15 colon is 108%; in the assay with SNB-75 CNS, 92.9%; with SNB-19 CNS, 105%; with U251 CNS it was 107%; in the assay on PC-3 prostate, 93%; in the assay on SK-MEL-5 melanoma, 101%. Also, the growth is 109% in the assay with UACC-62 melanoma; 111% in the assay on SK-MEL-28 melanoma; 110% with EKVX NSCLC; 102% with SN12C renal; 81.2% in the assay on UO-31 renal; 115% in the assay on TK-10 renal. The growth with ACHN renal was 110%; with CAKI-1 renal it was 102%; in the assay on A498 renal it was 105%; in the assay on CCRF-CEM leukemia, 102%; in the assay with MOLT-4 leukemia it was 76.2%.

Turning to `COC(OC)c1ccccc1`, the growth is 105% in the assay on HCT-15 colon; 91% with SNB-75 CNS; 99.3% with U251 CNS; 93.1% with PC-3 prostate; 107% in the assay on SK-MEL-5 melanoma; 107% with UACC-62 melanoma. For the same molecule, the growth was 88.2% with LOX IMVI melanoma; 104% with SK-MEL-28 melanoma; 103% in the assay on EKVX NSCLC; 102% in the assay with SN12C renal; 85.4% in the assay on UO-31 renal; 117% with TK-10 renal. The growth in the assay with ACHN renal was 102%; in the assay on CAKI-1 renal it was 95.4%; in the assay with A498 renal it was 132%; in the assay on CCRF-CEM leukemia it was 119%; with MOLT-4 leukemia, 108%.

Take `Nc1nc(Nc2cc(Cl)cc(Cl)c2)nn1S(=O)(=O)c1ccc2ccccc2c1`: the growth in the assay with HCT-15 colon was 59.2%; in the assay with SNB-19 CNS, 78%; in the assay on U251 CNS, 37.5%; in the assay on PC-3 prostate, 48.9%; in the assay with SK-MEL-5 melanoma it was 86.5%; in the assay with UACC-62 melanoma it was 67%. Moreover, the growth is 60.1% in the assay with LOX IMVI melanoma; 84.8% with SK-MEL-28 melanoma; 79.2% in the assay with SK-MEL-2 melanoma; 53.6% in the assay on EKVX NSCLC; 43.3% in the assay on SN12C renal; 14.7% in the assay with UO-31 renal. Besides, the growth with TK-10 renal is 63.5%; in the assay with ACHN renal it was 29.2%; with CAKI-1 renal, 64.1%; with A498 renal, 15.4%; in the assay on CCRF-CEM leukemia it was 57.9%; with MOLT-4 leukemia, 37.6%.

On to `COC(=O)c1nc(-c2ccccc2)oc1S(=O)(=O)N1CCN(c2cccc(Cl)c2)CC1`, for which the growth in the assay with HCT-15 colon is 65.5%; in the assay on SNB-19 CNS, 63.6%; with U251 CNS it was 72.2%; with PC-3 prostate, 82%; in the assay on SK-MEL-5 melanoma, 99.3%; in the assay on UACC-62 melanoma, 79.7%. Besides, the growth with LOX IMVI melanoma is 44.3%; with SK-MEL-28 melanoma, 88.3%; in the assay with SK-MEL-2 melanoma, 90%; in the assay with EKVX NSCLC, 93.4%; with SN12C renal, 74.5%; with UO-31 renal, 62.9%. The growth is 89.4% in the assay with TK-10 renal; 84.8% with ACHN renal; 32.6% in the assay on CAKI-1 renal; 111% in the assay with A498 renal; 4.91% (active) in the assay with CCRF-CEM leukemia; 39.3% with MOLT-4 leukemia.

On to `NNc1cccc(/C=C/c2ccccc2)cc1=O`, for which the growth with HCT-15 colon was 33%; in the assay with SNB-19 CNS, 67.7%; in the assay on U251 CNS, 48.5%; with PC-3 prostate, 61.3%; in the assay on SK-MEL-5 melanoma it was 62.6%; in the assay on UACC-62 melanoma it was 54.5%. Also, the growth is 33.4% in the assay on LOX IMVI melanoma; 81.9% in the assay with SK-MEL-28 melanoma; 83.1% with SK-MEL-2 melanoma; 47.9% in the assay on EKVX NSCLC; 71.6% in the assay with SN12C renal; 24.9% in the assay with UO-31 renal. The growth in the assay on TK-10 renal is 70.7%; in the assay with ACHN renal it was 37.5%; with CAKI-1 renal, 12.7%; with A498 renal it was 83.9%; in the assay on CCRF-CEM leukemia it was 14.1%; in the assay on MOLT-4 leukemia it was 37.6%.

Regarding `COc1ccc(-c2nc(-c3nc4cc(C)c(C)cc4[nH]3)cc3c2[nH]c2ccccc23)cc1`, the growth is 3.41% (active) in the assay on HCT-15 colon; 82.7% in the assay with SNB-19 CNS; 10.5% with U251 CNS; 40.9% in the assay on PC-3 prostate; 45.7% in the assay with SK-MEL-5 melanoma; -0.969% (active) with UACC-62 melanoma. For the same molecule, the growth was -31.6% (active) in the assay with LOX IMVI melanoma; 39.5% in the assay on SK-MEL-28 melanoma; 86.9% with SK-MEL-2 melanoma; 55.2% in the assay on SN12C renal; 56.3% in the assay on UO-31 renal; 81.4% with TK-10 renal. For the same molecule, the growth was 39.6% with ACHN renal; 66.2% with CAKI-1 renal; 93.6% in the assay with A498 renal; -7.91% (active) in the assay with CCRF-CEM leukemia; 12.7% in the assay on MOLT-4 leukemia.

With `Cn1ncc2c(Sc3ccc(Cl)cc3)ncnc21`, the growth in the assay on HCT-15 colon was 97%; with SNB-19 CNS it was 81.6%; with U251 CNS, 81.9%; with PC-3 prostate, 78.1%; in the assay with SK-MEL-5 melanoma, 90.1%; with UACC-62 melanoma it was 87.9%. Moreover, the growth was 78.3% in the assay with LOX IMVI melanoma; 102% in the assay on SK-MEL-28 melanoma; -13.3% (active) with SK-MEL-2 melanoma; 90.2% in the assay on EKVX NSCLC; 90.1% in the assay on SN12C renal; 71% with UO-31 renal. Further, the growth in the assay with TK-10 renal is 82.7%; in the assay with A498 renal, 86.3%; with CCRF-CEM leukemia it was 95.3%; in the assay with MOLT-4 leukemia, 95.8%.

On to `Cc1[nH]c2ccc(F)cc2c1CCNC(=O)C1CCN(C(=O)c2ccccc2)C1` (centres undefined), for which the growth in the assay on HCT-15 colon is 93.4% [25 µM]; in the assay with SNB-19 CNS, 93.2% [25 µM]; with U251 CNS, 92.8% [25 µM]; in the assay with PC-3 prostate, 79.9% [25 µM]; in the assay with SK-MEL-5 melanoma, 82.2% [25 µM]; in the assay on UACC-62 melanoma it was 93.3% [25 µM]. Moreover, the growth is 113% [25 µM] in the assay on SK-MEL-2 melanoma; 80.5% [25 µM] with EKVX NSCLC; 95% [25 µM] in the assay on SN12C renal; 77.1% [25 µM] in the assay on UO-31 renal; 86.9% [25 µM] with TK-10 renal; 96.3% [25 µM] in the assay with ACHN renal. Besides, the growth was 77.1% [25 µM] with CAKI-1 renal, 43.8% [25 µM] with A498 renal and 91.6% [25 µM] with MOLT-4 leukemia.
